# Source: PubChem BioAssay (Tox21)
# Where “and” joins values, the source holds several entries; their conditions need not be identical. Identical values can stand only once. Results filed as inconclusive are left out. Where a call stands in place of a potency, no number is given. More than one record can exist for a structure, and the calls need not agree. Calls of active or inactive are those of the source. Unless noted, calls follow the shape of the full dose curve.
# Columns and labels:
# [1] = Nuclear factor erythroid 2-related factor 2/antioxidant responsive element (Nrf2/ARE) small molecule agonists: luciferase reporter gene qHTS assay in human keratinocytes (AID 1919969); also: nearly all actives have a fitted effect of over 35% in size; also: potency is read from the fitted curve at half-maximal effect
# [2] = molecular target: Gonadotropin-releasing hormone receptor (Homo sapiens) (UniProt P30968); assay: Human gonadotropin-releasing hormone receptor (GnRHR) small molecule agonists, calcium flux assay in GnRHR-HEK293 cells (AID 1920063); also: nearly all actives have a fitted effect of over 35% in size
# Gonadotropin-releasing hormone receptor (Homo sapiens), sequence (P30968 whole entry, looked up): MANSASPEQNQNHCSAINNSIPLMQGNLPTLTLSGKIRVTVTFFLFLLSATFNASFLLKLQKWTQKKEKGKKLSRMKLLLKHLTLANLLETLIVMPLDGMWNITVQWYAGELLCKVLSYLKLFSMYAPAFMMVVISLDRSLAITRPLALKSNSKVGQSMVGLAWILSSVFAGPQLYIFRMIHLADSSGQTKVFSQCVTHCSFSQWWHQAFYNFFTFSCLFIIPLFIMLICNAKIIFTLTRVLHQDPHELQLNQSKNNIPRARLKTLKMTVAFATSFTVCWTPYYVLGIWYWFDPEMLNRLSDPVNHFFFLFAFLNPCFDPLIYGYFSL
# In short: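 Cells: HEK293 stably expressing human GnRHR. Steps: overnight (18 h) culture, 1 h calcium dye loading at 37 C, compound addition, kinetic fluorescence read at 480/540 nm. Each compound tested at 15 concentrations in triplicate.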
# [3] = molecular target: KiSS-1 receptor (Homo sapiens) (UniProt Q969F8); assay: Human kisspeptin (KISS1R) small molecule agonists, calcium flux assay in KISS1R-HEK293 cells (AID 1920064; active = well fitted activation curve with a large enough effect in the repeat runs)
# KiSS-1 receptor (Homo sapiens), sequence (Q969F8 whole entry, looked up): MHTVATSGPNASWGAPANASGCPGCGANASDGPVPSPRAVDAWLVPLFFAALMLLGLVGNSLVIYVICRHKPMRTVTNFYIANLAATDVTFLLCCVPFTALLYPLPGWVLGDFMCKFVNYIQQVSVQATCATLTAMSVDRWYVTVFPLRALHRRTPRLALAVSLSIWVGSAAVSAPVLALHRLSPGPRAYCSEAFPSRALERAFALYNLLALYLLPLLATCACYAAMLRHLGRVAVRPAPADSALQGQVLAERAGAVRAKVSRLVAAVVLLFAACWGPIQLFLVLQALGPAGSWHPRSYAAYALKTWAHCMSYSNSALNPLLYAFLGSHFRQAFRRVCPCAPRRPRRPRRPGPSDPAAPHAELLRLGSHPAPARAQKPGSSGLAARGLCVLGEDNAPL
# In short: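 Cells plated and incubated 18 h; dye added, 1 h at 37 C; compounds in DMSO pinned in; signal read at 480/540 nm every second for 3 min. Each compound tested at 15 concentrations in triplicate.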
# [4] = G protein-coupled receptor (GPCR) small molecule agonists, calcium flux assay: HEK293 wild type cell line counter screen (AID 1920065)
# In short: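 Counter-screen of the Tox21 10K library for non-specific calcium release: dye-loaded cells received compounds in DMSO and were monitored by kinetic fluorescence (480/540 nm, 3 min). Fifteen concentrations, run in triplicate.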
# [5] = p53 small molecule agonists, cell-based qHTS assay with human liver microsomes (AID 1963577);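 also: p53 response element beta-lactamase reporter cells with liver microsomes plus NADPH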
# In short: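 Metabolically competent format: test substances, human liver microsomes and NADPH (both 0.5 mg/mL final) incubated with p53RE-bla cells 16 h at 37 C. Beta-lactamase reporter signal then quantified by fluorescence.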
# [6] = p53 small molecule agonists, cell-based qHTS assay with rat liver microsomes (AID 1963578); also: potency is read from the fitted curve at half-maximal effect
# In short: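 Each plate received p53RE-bla cells, then compound, then rat liver microsomes and NADPH (both 0.5 mg/mL final). Plates were held 16 h at 37 C, and beta-lactamase activity was detected with LiveBLAzer over 2 h.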
# [7] = p53 small molecule agonists, cell-based qHTS assay: qHTS cell viability counter screen (AID 1963581); also: nearly all actives have a fitted effect of over 45% in size; also: potency is read from the fitted curve at half-maximal effect
# In short: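 Cells: HCT-116 with p53 response element-driven beta-lactamase. Treatment: 16 h, 37 C, compounds in DMSO. Read: CellTiter-Glo luminescence after 30 min RT.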
# [8] = p53 small molecule agonists, cell-based qHTS assay (AID 1963582; active = well fitted activation curve with a large enough effect in the signal ratio in the repeat runs, not every such curve was filed as active; the % refers to the signal ratio)
# In short: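 Quantitative HTS in p53RE-bla cells: after a 5 h settling period, compounds delivered in DMSO were left on cells for 16 h at 37 C, and reporter induction was measured as fluorescence following 2 h substrate loading.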
# [9] = cAMP Responsive Elements (CRE) small molecule agonists, cell-based qHTS assay (AID 1963590)
# In short: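 Agonist mode qHTS in CRE-bla HEK 293T cells: compounds dosed from DMSO for 3 h at 37 C/5% CO2, followed by LiveBLAzer B/G FRET substrate for 2 h at room temperature.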
# [10] = cAMP Responsive Elements (CRE) small molecule antagonists, cell-based qHTS assay (AID 1963591; active = well fitted inhibition curve with a large enough effect in the signal ratio in the repeat runs, not every such curve was filed as active; the % refers to the signal ratio)
# In short: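 Antagonist mode: test compounds are co-incubated with the adenylyl cyclase activator NKH477 (0.25 uM final) on CRE-bla HEK293T cells for 3 h at 37 °C, followed by LiveBLAzer substrate loading.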
# [11] = molecular target: Beta-2 adrenergic receptor (Homo sapiens) (UniProt P07550); assay: Adrenergic beta2 receptor (ADRB2) small molecule antagonists, cell-based qHTS assay (AID 1963592); also: series mostly up to about 92 µM; nearly all actives have a fitted effect of over 50% in size
# Beta-2 adrenergic receptor (Homo sapiens), sequence (P07550 whole entry, looked up): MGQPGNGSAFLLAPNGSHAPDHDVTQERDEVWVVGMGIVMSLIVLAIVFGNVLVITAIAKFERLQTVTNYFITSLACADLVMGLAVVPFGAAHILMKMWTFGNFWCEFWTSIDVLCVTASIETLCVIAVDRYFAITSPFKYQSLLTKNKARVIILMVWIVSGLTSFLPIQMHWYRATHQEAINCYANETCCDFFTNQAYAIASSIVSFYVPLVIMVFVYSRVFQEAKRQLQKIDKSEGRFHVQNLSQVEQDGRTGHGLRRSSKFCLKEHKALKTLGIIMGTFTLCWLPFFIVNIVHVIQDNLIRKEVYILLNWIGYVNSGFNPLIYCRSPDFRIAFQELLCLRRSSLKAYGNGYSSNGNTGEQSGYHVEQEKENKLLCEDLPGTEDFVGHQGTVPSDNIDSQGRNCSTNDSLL
# In short: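 Cells (CHO, stable ADRB2 overexpression) incubated 18-20hr at 37C; compounds added from DMSO; agonist mix (1nM isoproterenol, 100uM IBMX, 25uM Ro-20-1724) added; 0.5hr RT; d2-cAMP and anti-cAMP-cryptate added; 1hr RT; 665/615 nm read.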
# [12] = p53 small molecule agonists, cell-based qHTS assay with human liver microsomes: qHTS cell viability counter screen (AID 1963579); also: nearly all actives have a fitted effect of over 45% in size; also: potency is read from the fitted curve at half-maximal effect
# In short: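 Tox21 library compounds, delivered from DMSO stocks, were tested on p53RE-bla cells together with 0.5 mg/mL human liver microsomes and 0.5 mg/mL NADPH (final) over 16 h at 37 C; CellTiter-Glo luminescence served as the cytotoxicity measure.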
# [13] = molecular target: 5-hydroxytryptamine receptor 2A (Homo sapiens) (UniProt P28223); assay: 5-hydroxytryptamine receptor 2A (HTR2A) small molecule antagonists, cell-based qHTS assay (AID 1963586); also: nearly all actives have a fitted effect of over 45% in size; also: potency is read from the fitted curve at half-maximal effect
# 5-hydroxytryptamine receptor 2A (Homo sapiens), sequence (P28223 whole entry, looked up): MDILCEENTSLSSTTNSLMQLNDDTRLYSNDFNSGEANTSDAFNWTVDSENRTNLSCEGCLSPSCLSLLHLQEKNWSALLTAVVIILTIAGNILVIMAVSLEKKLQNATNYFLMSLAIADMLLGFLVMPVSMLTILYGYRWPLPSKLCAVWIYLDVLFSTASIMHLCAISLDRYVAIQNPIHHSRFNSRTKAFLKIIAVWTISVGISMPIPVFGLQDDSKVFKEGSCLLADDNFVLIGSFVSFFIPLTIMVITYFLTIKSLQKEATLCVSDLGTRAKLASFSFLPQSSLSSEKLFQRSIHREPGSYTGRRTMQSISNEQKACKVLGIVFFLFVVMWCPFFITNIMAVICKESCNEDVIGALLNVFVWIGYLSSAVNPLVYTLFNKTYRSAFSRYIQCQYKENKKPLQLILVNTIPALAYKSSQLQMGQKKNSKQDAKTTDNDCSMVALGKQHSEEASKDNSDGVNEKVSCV
# In short: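 Antagonist-mode intracellular calcium assay: DOI (4 nM) added after 5 min compound pre-incubation at room temperature to dye-loaded HTR2A-CHO cells. Fluorescence followed for 3 min, sampled every second.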
# [14] = molecular target: Muscarinic acetylcholine receptor M1 (Homo sapiens) (UniProt P11229); assay: Cholinergic receptor muscarinic 1 (CHRM1) small molecule agonists, cell-based qHTS assay (AID 1963589); also: nearly all actives have a fitted effect of over 35% in size
# Muscarinic acetylcholine receptor M1 (Homo sapiens), sequence (P11229 whole entry, looked up): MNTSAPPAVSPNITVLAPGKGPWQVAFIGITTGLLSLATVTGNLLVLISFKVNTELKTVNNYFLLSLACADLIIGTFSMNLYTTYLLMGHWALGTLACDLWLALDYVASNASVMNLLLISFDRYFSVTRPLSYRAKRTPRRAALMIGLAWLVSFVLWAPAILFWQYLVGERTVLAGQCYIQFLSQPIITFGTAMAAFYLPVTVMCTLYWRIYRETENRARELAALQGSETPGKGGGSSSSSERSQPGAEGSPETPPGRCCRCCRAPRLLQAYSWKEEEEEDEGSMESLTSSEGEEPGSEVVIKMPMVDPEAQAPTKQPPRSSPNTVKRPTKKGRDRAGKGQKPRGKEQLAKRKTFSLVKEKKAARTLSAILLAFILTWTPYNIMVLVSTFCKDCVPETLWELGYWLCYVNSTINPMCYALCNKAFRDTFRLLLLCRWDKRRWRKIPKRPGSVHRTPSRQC
# In short: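 Agonist-mode qHTS in CHO cells stably carrying human muscarinic M1. Intracellular calcium is tracked by fluorescence every second after compound transfer; each compound runs at 15 concentrations in three independent runs.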
# [15] = molecular target: D(2) dopamine receptor (Homo sapiens) (UniProt P14416); assay: Dopamine D2 receptor (DRD2) small molecule antagonists, cell-based qHTS assay (AID 1963595; active = well fitted inhibition curve with a large enough effect in the signal ratio in the repeat runs, with a control signal flat; the % refers to the signal ratio; also: potency is read from the fitted curve at half-maximal effect)
# D(2) dopamine receptor (Homo sapiens), sequence (P14416 whole entry, looked up): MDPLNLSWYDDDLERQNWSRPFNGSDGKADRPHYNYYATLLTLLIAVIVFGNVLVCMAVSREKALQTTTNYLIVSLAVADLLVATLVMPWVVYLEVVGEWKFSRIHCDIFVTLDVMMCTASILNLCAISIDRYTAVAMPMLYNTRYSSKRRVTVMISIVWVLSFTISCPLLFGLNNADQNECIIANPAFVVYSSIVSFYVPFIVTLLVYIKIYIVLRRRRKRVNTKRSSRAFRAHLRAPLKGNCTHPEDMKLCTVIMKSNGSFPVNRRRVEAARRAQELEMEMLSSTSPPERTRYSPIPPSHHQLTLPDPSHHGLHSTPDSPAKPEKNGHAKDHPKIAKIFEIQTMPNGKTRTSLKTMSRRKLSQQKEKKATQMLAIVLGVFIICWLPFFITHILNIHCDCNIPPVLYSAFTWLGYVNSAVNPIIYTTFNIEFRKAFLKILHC
# In short: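 Human DRD2 antagonist qHTS measuring cAMP by HTRF. The cells are exposed to compound for 10 min, then to NKH477 (200 nM) and quinpirole (12 nM) for 30 min at RT, with Ro20-1724 (0.1 mM) present throughout.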
# [16] = molecular target: 5-hydroxytryptamine receptor 2A (Homo sapiens) (UniProt P28223); assay: 5-hydroxytryptamine receptor 2A (HTR2A) small molecule agonists, cell-based qHTS assay (AID 1963587); also: nearly all actives have a fitted effect of over 30% in size; also: potency is read from the fitted curve at half-maximal effect
# In short: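 HTR2A-CHO cells, plated 18 h at 37 C/5% CO2, dye-loaded 1 h at 37 C; compounds in DMSO added by pin tool (agonist mode). Intracellular calcium flux read as kinetic fluorescence on FDSS over 2 min at 1 s intervals.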
# [17] = molecular target: Muscarinic acetylcholine receptor M1 (Homo sapiens) (UniProt P11229); assay: Cholinergic receptor muscarinic 1 (CHRM1) small molecule antagonists, cell-based qHTS assay (AID 1963588); also: nearly all actives have a fitted effect of over 40% in size
# In short: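 CHRM1-CHO calcium-flux assay, antagonist mode. Cells were seeded 18 h, dye-loaded 1 h at 37 C and given compound for 5 min at RT, then acetylcholine was added at 50nM. FDSS fluorescence was read 3 min; 15 concentrations, three runs.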
# [18] = molecular target: D(2) dopamine receptor (Homo sapiens) (UniProt P14416); assay: Dopamine D2 receptor (DRD2) small molecule agonists, cell-based qHTS assay (AID 1963594); also: nearly all actives have a fitted effect of over 35% in size
# In short: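 HEK293 cells stably expressing DRD2 were cultured 24 h at 37 C, then given Ro20-1724 (0.1 mM final) and compounds for 10 min at room temperature. NKH477 (200nM) was then added for 30 min. cAMP was read by HTRF.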
# [19] = p53 small molecule agonists, cell-based qHTS assay with rat liver microsomes: qHTS cell viability counter screen (AID 1963580); also: nearly all actives have a fitted effect of over 45% in size
# In short: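 In HCT-116 cells carrying a p53 response element-bla reporter, compounds were metabolically activated in situ by rat liver microsomes with NADPH over 16 h. Cell ATP content then served as the cytotoxicity measure.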
# [20] = molecular target: Beta-2 adrenergic receptor (Homo sapiens) (UniProt P07550); assay: Adrenergic beta2 receptor (ADRB2) small molecule agonists, cell-based qHTS assay (AID 1963593);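 also: CHO cells stably overexpressing human ADRB2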
# In short: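 CHO cells stably over-expressing ADRB2 were plated overnight at 37C, then dosed with compounds plus a stimulation mix containing 100uM IBMX and 25uM Ro-20-1724 for 0.5hr at room temperature. cAMP was measured by HTRF competition, 1hr.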
Compound,Potency [1],Potency [2],Potency [3],Potency [4],Potency [5],Potency [6],Potency [7],Potency [8],Potency [9],Potency [10],Potency [11],Potency [12],Potency [13],Potency [14],Potency [15],Potency [16],Potency [17],Potency [18],Potency [19],Potency [20]
COc1cc(NC(C)CCCN)c2ncccc2c1 (stereo not given),11.9 µM (active),inactive,inactive,inactive,inactive,inactive,inactive,inactive,inactive,inactive,inactive,,,,,,,,,
CCc1c(C(=O)NN2CCCCC2)nn(-c2ccc(Cl)cc2Cl)c1-c1ccc(Br)cc1,inactive,inactive,inactive,inactive,inactive,inactive,36.3 µM (active),,,inactive,inactive,40.8 µM (active),inactive,inactive,inactive,,,,,
CC(O)(c1ccc(Cl)cc1)c1ccc(Cl)cc1,inactive,inactive,inactive,inactive,inactive,inactive,inactive,inactive,,,,45.8 µM (active),,inactive,inactive,49 µM (active),inactive,inactive,,
CCCCCCCCCCCC(=O)[O][Sn]([CH2]CCC)([CH2]CCC)[O]C(=O)CCCCCCCCCCC,33.5 µM (active),inactive,inactive,inactive,inactive,inactive,inactive,inactive,inactive,inactive,inactive,,inactive,inactive,inactive,inactive,inactive,inactive,inactive,inactive
O=S(=O)(c1ccc(OCc2ccccc2)cc1)c1ccccc1O,inactive,inactive,inactive,inactive,inactive,inactive,inactive,,,inactive,,,0.594 µM (active),inactive,61.1 µM (active),inactive,inactive,inactive,,
O=C1CCC/C=C\CCCCCCCCCC1,54.5 µM (active),inactive,inactive,inactive,inactive,inactive,inactive,inactive,inactive,inactive,inactive,,inactive,inactive,inactive,inactive,inactive,inactive,,inactive
CO[Si](OC)(c1ccccc1)c1ccccc1,inactive,inactive,inactive,inactive,inactive,inactive,inactive,,inactive,,inactive,inactive,inactive,inactive,inactive,inactive,inactive,inactive,,
c1cc(OCC2CO2)cc(OCC2CO2)c1 (stereo not given),24.1 µM (active),inactive,inactive,inactive,inactive,,,,,,inactive,,inactive,inactive,inactive,inactive,inactive,inactive,inactive,
O=[N+]([O-])c1ccc(NCCO)c(OCCO)c1,inactive,inactive,inactive,inactive,inactive,,inactive,inactive,inactive,inactive,inactive,inactive,inactive,inactive,inactive,inactive,inactive,inactive,inactive,
OC12N=C(c3ccccc3)SC1Cc1cc(Cl)ccc12 (stereo not given),17.2 µM (active),inactive,inactive,inactive,inactive,inactive,,inactive,inactive,,,,inactive,inactive,inactive,inactive,inactive,inactive,,
COC(=O)C1=C(C)NC(COC(N)=O)=C(C(=O)OC(C)C)C1c1cccc(Cl)c1Cl (stereo not given),inactive,inactive,inactive,inactive,,19.9 µM (active),inactive,,,inactive,inactive,inactive,inactive,inactive,inactive,inactive,inactive,inactive,inactive,
CCCCc1ccc2nc(NC(=O)OC)[nH]c2c1,4.22 µM (active),inactive,inactive,inactive,inactive,inactive,,,,inactive,inactive,,,inactive,inactive,inactive,inactive,inactive,,inactive
C=CC(=O)OCCCCCCOC(=O)C=C,27.6 µM (active) and 24.3 µM (active),inactive,inactive,inactive,inactive,,inactive,,,inactive,inactive,inactive,inactive,inactive,inactive,inactive,inactive,inactive,inactive,
COc1ccc(C(=O)c2ccc(C)cc2)c(O)c1,31 µM (active),inactive,inactive,inactive,,inactive,inactive,,,,,inactive,inactive,inactive,inactive,,inactive,inactive,inactive,
CC1=C(/C=C/C(C)=C/C=C/C(C)=C/C=O)C(C)(C)CCC1,27.1 µM (active),inactive,inactive,inactive,inactive,inactive,,,,,inactive,,inactive,inactive,inactive,inactive,inactive,,,inactive
CC(=O)c1ccc2c(c1)N(CCCN1CCC(CCO)CC1)c1ccccc1S2,inactive,inactive,inactive,inactive,inactive,,inactive,inactive,,inactive,,inactive,0.326 µM (active),inactive,0.0168 µM (active),inactive,,inactive,inactive,
Cc1c2ccccc2c(C)c2c1ccc1ccccc12,13.5 µM (active) and 9.69 µM (active),inactive,inactive,inactive,inactive,,inactive,,,,inactive,inactive,,inactive,inactive,10.9 µM (active) and inactive,inactive,,inactive,
